FLuc modulator: firefly luciferase modulation, counter-screen for miR-21 project; purified FLuc, Km substrates, luminescence inhibition; 360,000 tested, 6.9% active; Potency, µM (doses to about 57.5 µM), most hits filed as inhibitors; P08659; note: nearly all actives have a fitted effect of over 55% in size
Target sequence (P08659 whole entry, looked up): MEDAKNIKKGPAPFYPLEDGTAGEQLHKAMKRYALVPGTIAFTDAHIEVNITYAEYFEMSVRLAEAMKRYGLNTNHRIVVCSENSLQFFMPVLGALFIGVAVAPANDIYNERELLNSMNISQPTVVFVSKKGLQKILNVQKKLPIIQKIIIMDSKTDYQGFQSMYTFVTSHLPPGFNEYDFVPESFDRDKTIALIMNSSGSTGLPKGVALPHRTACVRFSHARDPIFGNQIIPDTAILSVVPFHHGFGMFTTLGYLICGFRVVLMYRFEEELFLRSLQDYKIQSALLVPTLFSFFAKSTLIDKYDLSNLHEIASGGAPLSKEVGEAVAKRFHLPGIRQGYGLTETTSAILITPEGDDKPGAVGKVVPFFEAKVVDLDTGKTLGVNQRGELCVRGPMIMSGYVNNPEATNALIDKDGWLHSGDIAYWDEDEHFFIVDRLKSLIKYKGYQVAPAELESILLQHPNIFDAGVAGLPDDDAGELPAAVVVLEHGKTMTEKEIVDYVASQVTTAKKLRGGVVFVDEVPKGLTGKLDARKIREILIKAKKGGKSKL
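Purified P. pyralis luciferase (10nM final) with 10uM D-luciferin and 10uM ATP (Km levels) in 50mM Tris acetate pH 7.5, 10mM Mg acetate, 0.01% Tween-20, 0.05% BSA; qHTS 6-point titration, ~60 µM downward; luminescence read.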
SMN2 splice up: SMN2 splice variant enhancement. HEK293 SMN2-luciferase splicing reporter, luminescence, 30-36 h. Potency, µM (highest dose often 46.1 µM), hits mostly activators. 210,000 tested, 2.8% active; note: nearly all actives have a fitted effect of over 55% in size
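qHTS luciferase splicing reporter: luminescence rises when SMN2 exon 7 is included in transfected HEK293 cells. Compound exposure lasted 30-36 h at 37C, with 4.5 mM final sodium butyrate as control, followed by a ONE-Glo read.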
NPC1 promoter act: activates the NPC1 promoter; AID 485313; 320,000 tested, 2.4% active; Potency, µM (series often up to 9.22 µM), usual class: activators; Huh7 NPC1 promoter luciferase reporter, 24 h; note: nearly all actives have a fitted effect of over 60% in size
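Stable NPC1-promoter luciferase Huh7 line; cpd (DMSO) 24 h, 37 °C, 5% CO2; Amplite luciferase reagent 10 min RT; luminescence readout. qHTS format.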
ELG1 repair inh: ELG1-dependent DNA repair inhibition. AID 504467. 330,000 tested, 2.3% active. HEK293T ELG1-luciferase reporter, luminescence, 16 h; DNA damage induced by 5-fluorouridine. Potency, µM (highest dose often 46.1 µM), actives largely listed as inhibitors; note: nearly all actives have a fitted effect of over 55% in size
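5-Fluorouridine DNA damage + compound/DMSO, 2,000 cells/well, 16 h, 37 °C/5% CO2. ONE-Glo, 30 min RT, luminescence. Readout = decrease in reporter signal.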
ELG1 genotoxic: genotoxicity induction in ELG1-luciferase HEK293T cells; HEK293T ELG1-luciferase reporter, luminescence, 16 h; 330,000 tested, 1.3% active; AID 504466; Potency, µM (titrated, usually from 46 µM), most hits filed as activators; note: nearly all actives have a fitted effect of over 60% in size
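HEK293T cells expressing luciferase-tagged ELG1 were exposed to compound or DMSO vehicle for 16 hr at 37 °C and 5% CO2. Luciferase activity was then measured with ONE-Glo after 30 min at room temperature.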
Rab9 prom act: activates the Rab9 promoter. Huh7 Rab9 promoter-luciferase reporter, luminescence, 24 h. Potency, µM (highest dose often 9.22 µM), actives largely listed as activators. 320,000 tested, 2.8% active; note: nearly all actives have a fitted effect of over 60% in size
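Promoter activation is measured as luciferase luminescence in Huh7 cells stably transfected with a Rab9 promoter–luciferase construct, following 24 h compound exposure at 37 °C and 10 min reagent incubation at ambient temperature.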
A number is an active result; . = inactive; ? = inconclusive; / = no result given; [ ] = another dose, or the depositor's remark. Hits are enriched below; roughly 9.2% of the tested compounds scored in any of these assays. Calls come from the whole dose curve; as a rule, active = well fitted curve in the direction sought with a large enough effect; inconclusive = small, poorly fitted or top-dose-only effect, or another doubt; inactive = no such curve, though single readings can be large; an effect the other way counts as inactive or inconclusive.

SMILES	FLuc modulator	SMN2 splice up	NPC1 promoter act	ELG1 repair inh	ELG1 genotoxic	Rab9 prom act
CN(Cc1ccccc1)C(=O)CCSc1nc(-c2ccc3c(c2)OCO3)cc(C(F)(F)F)n1	.	.	.	16µM	.	.
COc1ccc(-n2nc(C(=O)NCC(=O)NCCC3=CCCCC3)c3ccccc3c2=O)cc1OC	.	/	.	9.2µM	.	.
CSc1nc(N)nc(SCC(=O)C23CC4CC(CC(C4)C2)C3)c1C#N	.	.	.	21µM	.	.
CN(C)c1ccc(NC(=O)CN2CCc3ccccc3C2)cc1	24µM	/	.	?	?	?
Cc1ccc(-c2cc(C(=O)Nc3nccs3)c3ccccc3n2)o1	11µM	.	.	.	.	.
CC(C)(O[C@@H]1O[C@H](CO)[C@@H](O)[C@H](O)[C@H]1O)[C@@H]1CC=C(C(=O)O)CC1	.	/	.	.	.	.
Cc1ccc(C)c(NC(=O)C2CC3CCC2C3)c1 (stereo unspecified)	?	/	.	?	.	.
O=[N+]([O-])c1ccc(Cc2nnc(-c3ccc(F)cc3)o2)cc1	.	.	?	?	.	1µM
COc1ccc(OC)c(S(=O)(=O)N2Cc3ccccc3CC2C(=O)Nc2ccc(C)cc2C)c1 (stereo unspecified)	.	.	/	/	/	/
COc1ccccc1N1CCN(c2nc(N)c(C#N)c(CC#N)c2C#N)CC1	.	.	.	.	.	.
COc1ccc(CCCC(=O)NCCc2ccccc2)c(C)c1	.	/	.	.	.	.
CCOC(=O)COc1ccc([N+](=O)[O-])cc1-c1ccnc2cc(-c3ccc(Cl)cc3)nn12	.	.	/	/	/	/
C=CCNC(=O)COc1ccc(Br)cc1Cl	16.9µM	?	?	?	.	?
Nn1c(-c2ccccc2)nc2cc(Cl)ccc2c1=O	.	/	.	.	.	.
Cc1ccc(NC(=O)N2CCc3ccccc3C2)cc1C	8.5µM	/	2.8µM	?	?	3.2µM
Cc1ccc(OCC(=O)Nc2cc(-c3cccc(C)c3)nn2-c2ccccc2)cc1	.	/	/	/	/	/
CCCCNc1nc(C)nc2c1nc(C)n2CCC	/	.	/	/	/	/
O=C(N=Nc1c(O)[nH]c2ccccc12)c1ccc2c(c1)OCO2	0.6µM	11µM	2.2µM	?	?	0.56µM
CC[C@@H](Nc1ncnc2c1oc1ccccc12)C(=O)O	.	/	.	.	.	.
CC(C)CCNC(=O)c1c[nH]c2ccc(S(=O)(=O)N3CCOCC3)cc2c1=O	.	/	.	.	.[9.26 µM]	.
O=C(COc1ccc(Oc2ccccc2)cc1)NC1CCS(=O)(=O)C1 (stereo unspecified)	/	/	/	?	.	/
CCCCNc1c(-c2cccc(-c3cc(C(C)=O)cs3)c2)nc2cc(C)ccn12	6µM	/	.	?	.	.
CC(=O)NCC1COc2ccccc2O1 (stereo unspecified)	.	/	.	.	.	.
N/C(=N\OC(=O)CCCOc1ccccc1)c1ccc(Br)cc1	.	.	.	.	.	.
Cc1sc2nc(CSC(C)C(=O)N3CCOCC3)[nH]c(=O)c2c1C (stereo unspecified)	.	/	.	.	.	.
SMILES	FLuc modulator	SMN2 splice up	NPC1 promoter act	ELG1 repair inh	ELG1 genotoxic	Rab9 prom act
Cc1cc(O)c(C(=O)Cc2csc(C)n2)c(O)c1	27µM	?	?	?	?	4µM
Cc1ccccc1Cn1nnc2c(=O)[nH]c(C3CCN(C(=O)c4ccccc4)CC3)nc21	.	.	/	/	/	/
CCCCNC(=O)c1ccc2c(c1)ncn2-c1cc(OC)ccc1OC	.	/	/	/	/	/
COC(=O)c1nnn(-c2cccc(C)c2)c1N	.	.	/	/	/	/
O=C(Nc1ccncc1)c1ccc(Cl)c(Cl)c1	.	/	.	.	.	.
COc1ccc2nc(N3CCCC(C(=O)NCCCN4C(C)CCCC4C)C3)sc2c1 (stereo unspecified)	.	/	.	?	.	.
COc1ccc(NC(=O)c2ccc(COc3ccccc3)o2)cc1	23.9µM	.	.	?	.	.
CCCCn1c(N)c(N(CCC(C)C)C(=O)C2=NN(c3ccccc3)C(=O)CC2)c(=O)[nH]c1=O	.	/	.	?	.	.
CN(C(=O)CSc1nnc(CNC(=O)c2ccccc2)o1)c1ccccc1	.	/	.	.	.	.
Cc1ccc(C(=O)O/N=C(\N)c2ccc(C(F)(F)F)cn2)cc1	2.1µM	/	.	?	.	.
CCc1ccc2oc(C(=O)Nc3cccnc3)c(C)c2c1	2.13µM	/	?	?	4.11µM	3.98µM
CNc1cnn(-c2ccc(C)cc2)c(=O)c1Cl	13µM	11µM	1.6µM	?	?	3.2µM
Cc1ccc2nc(-c3ccccn3)cc(C(=O)N3CCN(c4ncccn4)CC3)c2c1	19µM	.	.	?	.	.
Cc1ccc(/C=C(\C#N)c2nc3ccccc3[nH]2)s1	4.78µM	?	0.794µM	?	?	0.355µM
CCCCCc1nn2cc(-c3ccccc3)nc2s1	0.43µM	7.1µM	/	/	/	/
O=C(NC(=S)Nc1cccc2c(O)cccc12)c1ccco1	21µM	/	.	.	.	.
Cc1ccc(CNC(=O)CCc2c(C)nc3c(-c4ccc(F)cc4)c(C)nn3c2C)cc1	.	.	/	/	/	/
COc1cc(/C=C2\CCC/C(=C\c3ccc(O)c(OC)c3)C2=O)ccc1O	19µM	/	.	?	.	.
O=C(NNC(=O)c1cc(Cl)ccc1O)c1cccs1	21µM	/	.	?	.	.
Cc1cccc(NC(=O)Nc2ccccn2)c1C	9.5µM	/	?	?	.	4µM
C/C(CC(=O)Nc1ccc(N(C)C)cc1)=N\NC(=O)c1ccccn1	?	.	.	?	?	.
COc1cc(NC(=O)C(CC(C)C)NS(=O)(=O)c2ccc3c(c2)CCCC(=O)N3)cc(OC)c1 (stereo unspecified)	.	/	/	/	/	/
CCn1c(=O)c(CCC(=O)N2CCN(c3ccccn3)CC2)c(C)c2c(C)nn(-c3cccc(C)c3)c21	.	/	.	6.51µM	.	.
O=C(CNc1cccc(S(=O)(=O)N2CCCC2)c1)Nc1cccc(F)c1	.	/	.	.	.	.
O=[N+]([O-])c1cccc(S(=O)(=O)Nc2nc3ccccc3nc2Nc2cccc(S(=O)(=O)N3CCCCC3)c2)c1	.	.	.	2.1µM	.	.
Cc1ccc(C(=O)N(C)Cc2ccc(N3CCOCC3)cc2)cc1S(=O)(=O)NCc1ccccc1	.	/	.	20.6µM	.	.
O=C(CSc1nc(-c2ccc(Cl)cc2)cs1)Nc1cccc([N+](=O)[O-])c1	9.53µM	.	.	.	.	.

Screening results (PubChem BioAssay)
